According to the supplement of paper PMC9446081:
Among all 39,000 compounds or so, about 220 (0.56%) showed activity. Many of the other results were omitted from the sample, so actives are more common in it than they were. Values without a mark were called inactive.

These compounds were tested on Escherichia coli K-12 BW25113 (assay: relative growth (OD600 normalised to plate interquartile mean) (fraction); higher = less growth inhibition, active = 0.2 or less). Conditions: 50 µM; LB; incubation time: overnight (16-24 h).
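Further: Wild-type cells incubated without shaking, value is the mean of two biological replicates.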

Row | Structure (SMILES) | relative growth
1 | CC(O)C1C(=O)N2C(C(=O)O)=C(SC3CNC(C(=O)N(C)C)C3)C(C)C12 (centres undefined) | 0.0517 (active)
2 | COc1cccc(OCc2ccc(Cn3nc(NC(=O)NCc4ccccc4OC)c4ccccc43)cc2)c1 | 1.03
3 | C[C@@H]1CCCCO[C@H](CN(C)Cc2ccncc2)[C@H](C)CN([C@H](C)CO)C(=O)c2cc(NC(=O)Nc3ccccc3)ccc2O1 | 0.834
4 | CC(C)NC(=O)N[C@H]1CC[C@H](CCN)O[C@@H]1CO | 0.987
5 | O=C(NCC(F)(F)F)[C@@H]1[C@@H](CO)[C@@H]2Cn3c(cccc3=O)[C@@H]2N1C(=O)C1CCC1 | 1
6 | NC[C@H]1O[C@H](O[C@H]2[C@H](O)[C@@H](O[C@H]3O[C@H](CO)[C@@H](O)[C@H](N)[C@H]3O)[C@H](N)C[C@@H]2N)[C@H](N)[C@@H](O)[C@@H]1O | 0.0328 (active)
7 | O=C(CCCCCC(=O)N/N=C/[C@H](O)[C@@H](O)[C@H](O[C@@H]1O[C@H](CO)[C@H](O)[C@H](O)[C@H]1O)[C@H](O)CO)NO | 1.01
8 | CCc1nc2ccc(C(=O)Nc3cccc(OC)c3)cn2c1N(CC)Cc1cccc(Br)c1 | 1.01
9 | CC(=O)NC[C@H]1CN(c2ccc(N3CCN(C(=O)CO)CC3)c(F)c2)C(=O)O1 | 0.38
10 | CCC1OC(=O)C(C)C(OC2CC(C)(OC)C(O)C(C)O2)C(C)C(OC2OC(C)CC(N(C)C)C2O)C(C)(O)CC(C)C2NC(COCCOC)OC(C2C)C1(C)O (centres undefined) | 0.433
11 | CCOC(=O)CCC(=O)O[C@H]1[C@H](O[C@@H]2[C@@H](C)[C@H](O[C@H]3C[C@@](C)(OC)[C@@H](O)[C@H](C)O3)[C@@H](C)C(=O)O[C@H](CC)[C@@](C)(O)[C@H](O)[C@@H](C)C(=O)[C@H](C)C[C@@]2(C)O)O[C@H](C)C[C@@H]1N(C)C | 0.0544 (active)
12 | Cc1noc(C)c1S(=O)(=O)Nc1ccc2c(c1)C(=O)N([C@@H](C)CO)C[C@H](C)[C@H](CN(C)CC1CC1)O2 | 0.999
13 | C[C@H](CO)N1C[C@H](C)[C@H](CN(C)Cc2ccccc2)OCCCC[C@H](C)Oc2ccc(NC(=O)C3CCCCC3)cc2C1=O | 1.01
14 | CC[C@@H]1OC(=O)[C@H](C)[C@@H](O[C@H]2C[C@@](C)(OC)[C@@H](O)[C@H](C)O2)[C@H](C)[C@@H](O[C@@H]2O[C@H](C)C[C@H](N(C)C)[C@H]2O)[C@](C)(O)C[C@@H](C)/C(=N\OCOCCOC)[C@H](C)[C@@H](O)[C@]1(C)O | 0.165 (active)
15 | O=C(c1ccccc1F)N1CCNCC1 | 0.999
16 | NCC1OC(OC2C(N)CC(N)C(OC3OC(CO)C(O)C(N)C3O)C2O)C(O)C(O)C1O.O=S(=O)(O)O (centres undefined) | 0.982
17 | COc1ccc(NC(=O)N(C)C[C@H]2Oc3c(NS(=O)(=O)c4cn(C)cn4)cccc3C(=O)N([C@@H](C)CO)C[C@@H]2C)cc1 | 0.995
18 | COCCc1nc2c([nH]1)c(=O)n(C)c(=O)n2C | 0.97
19 | Nc1cc[nH]c(=O)n1 | 0.997
20 | CS(=O)(=O)NC[C@@H]1OC[C@@H]2CCN(C(=O)c3ccnnc3)C[C@@H]21 | 1.02

Row | Structure (SMILES) | relative growth
21 | C[C@H](CO)N1C[C@H](C)[C@@H](CN(C)Cc2cccc(F)c2)Oc2cc(C#CC3CC3)ccc2S1(=O)=O | 1.04
22 | Cc1noc(C)c1NC(=O)Nc1ccc2c(c1)C(=O)N([C@@H](C)CO)C[C@@H](C)[C@H](CN(C)C(=O)Nc1ccc(C(F)(F)F)cc1)OCCCC[C@H](C)O2 | 1.02
23 | CCOC(=O)CCC(=O)OC1C(OC2C(C)C(OC3CC(C)(OC)C(O)C(C)O3)C(C)C(=O)OC(CC)C(C)(O)C(O)C(C)C(=O)C(C)CC2(C)O)OC(C)CC1N(C)C (centres undefined) | 0.709
24 | NCC[C@H]1CC[C@H](NC(=O)NC2CCCCC2)[C@H](CO)O1 | 0.986
25 | C[C@H]1CN([C@@H](C)CO)S(=O)(=O)c2ccc(Br)cc2O[C@@H]1CN(C)C(=O)c1cccnc1 | 0.972
26 | C[C@]1(C(=O)NCc2ccccc2)c2ccccc2C(=O)N(Cc2ccc(OC(F)(F)F)cc2)[C@H]1c1ccc(CO)cc1 | 0.983
27 | O=C(NN=Cc1ccc([N+](=O)[O-])o1)c1ccc(O)cc1 | 0.973
28 | C[C@@H]1CN([C@H](C)CO)C(=O)c2cc(NS(=O)(=O)c3ccccc3)ccc2O[C@@H]1CN(C)CC1CC1 | 1
29 | CC1(C)S[C@@H]2[C@H](NC(=O)[C@H](N)c3ccccc3)C(=O)N2[C@H]1C(=O)OCOC(=O)[C@@H]1N2C(=O)C[C@H]2S(=O)(=O)C1(C)C | 0.107 (active)
30 | NCc1ccccc1CC(=O)NC1C(=O)N2C(C(=O)O)=C(CSc3nnnn3CC(=O)O)CSC12 (centres undefined) | 0.0453 (active)
31 | Cc1ccc(S(=O)(=O)O)cc1.NC1CCN(c2nc3c(cc2F)c(=O)c(C(=O)O)cn3-c2ccc(F)cc2F)C1.O (centres undefined) | 0.0925 (active)
32 | NCC1OC(OC2C(CO)OC(OC3C(O)C(N)CC(N)C3OC3OC(CN)C(O)C(O)C3N)C2O)C(N)C(O)C1O.O=S(=O)(O)O.O=S(=O)(O)O.O=S(=O)(O)O (centres undefined) | 1.2
33 | COc1ccc(S(=O)(=O)N(C)C[C@@H]2OCCCC[C@@H](C)Oc3ccc(NC(=O)Nc4cccc5ccccc45)cc3C(=O)N([C@H](C)CO)C[C@@H]2C)cc1 | 1.03
34 | Cc1ccc(NC(=O)C[C@@H](N)C(=O)O)cc1 | 1.01
35 | CCC(=O)Nc1ccc2ccccc2c1 | 0.842
36 | CNC(=O)NCc1ccc2c(c1)OCO2 | 1
37 | COc1ccc(S(=O)(=O)Nc2cccc3c2O[C@H](CN(C)S(=O)(=O)c2cn(C)cn2)[C@@H](C)CN([C@H](C)CO)C3=O)cc1 | 1.01
38 | COc1ccc(NC(=O)Nc2ccc3c(c2)CC(=O)N([C@H](C)CO)C[C@@H](C)[C@@H](CN(C)S(=O)(=O)c2c(C)noc2C)O3)cc1 | 0.969
39 | C[C@H](CO)N1C[C@H](C)[C@H](CN(C)C(=O)Nc2ccc(F)cc2)Oc2ncc(Br)cc2C1=O | 0.974
